# Key:
# Experiment in all cases: PBM binding z-score (relative to random genomic background probes); higher = stronger binding; sequences stand for … in GC…GCGATTGACAGCGTAGAATGAAGG
# [1] = test system: FXR:RXRa (NR concentration 270 nM, RXRa partner concentration 90 nM)
# Procedure, shortened: (§1)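 Scanned fluorescence from custom Agilent 4×180K protein-binding microarrays was regression-normalized. Binding z-scores use random background probes as reference. Ligand-free nuclear receptor dimers were incubated on the arrays for 1 h and detected with antibodies against each partner (one per run).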
# [2] = test system: LXRa:RXRa (NR concentration 270 nM, RXRa partner concentration 90 nM)
# Procedure, shortened: as §1
# [3] = test system: LXRa homodimer (NR concentration 270 nM)
# Procedure, shortened: as §1
# [4] = test system: LXRb:RXRa (NR concentration 270 nM, RXRa partner concentration 90 nM)
# Procedure, shortened: as §1
# [5] = test system: LXRb homodimer (NR concentration 270 nM)
# Procedure, shortened: as §1
# [6] = test system: PPARa:RXRa (NR concentration 270 nM, RXRa partner concentration 90 nM)
# Procedure, shortened: as §1
# [7] = test system: PPARg:RXRa (NR concentration 180 nM, RXRa partner concentration 90 nM)
# Procedure, shortened: as §1
# [8] = test system: PPARg:RXRa 270nM:90nM, anti-RXR (NR concentration 270 nM, RXRa partner concentration 90 nM)
# Procedure, shortened: as §1
# [9] = test system: PPARg:RXRa 30nM:10nM, anti-RXR (NR concentration 30 nM, RXRa partner concentration 10 nM)
# Procedure, shortened: as §1
# [10] = test system: PPARg:RXRa 90nM:30nM, anti-RXR (NR concentration 90 nM, RXRa partner concentration 30 nM)
# Procedure, shortened: as §1
# [11] = test system: PPARg:RXRa DBDmut IVT, anti-RXR (DBD mutation: RXRa K156A/R161A, NR concentration 270 nM, RXRa partner concentration 90 nM)
# Procedure, shortened: as §1
# [12] = test system: PPARg:RXRa IVT, anti-PPARg (NR concentration 270 nM, RXRa partner concentration 90 nM)
# Procedure, shortened: as §1
# [13] = test system: PPARg DBDmut IVT, anti-PPARg (DBD mutation: PPARg1 K132A/R137A, NR concentration 270 nM)
# Procedure, shortened: as §1
# [14] = test system: PPARg homodimer (NR concentration 180 nM)
# Procedure, shortened: as §1
# [15] = test system: PXR:RXRa (NR concentration 270 nM, RXRa partner concentration 90 nM)
# Procedure, shortened: as §1
# [16] = test system: PXR homodimer (NR concentration 270 nM)
# Procedure, shortened: as §1
# [17] = test system: RARa:RXR (NR concentration 270 nM, RXRa partner concentration 90 nM)
# Procedure, shortened: as §1
# [18] = test system: RARa homodimer (NR concentration 270 nM)
# Procedure, shortened: as §1
# [19] = test system: RARb:RXRa (NR concentration 270 nM, RXRa partner concentration 90 nM)
# Procedure, shortened: as §1
Sequence,PBM binding z-score [1],PBM binding z-score [2],PBM binding z-score [3],PBM binding z-score [4],PBM binding z-score [5],PBM binding z-score [6],PBM binding z-score [7],PBM binding z-score [8],PBM binding z-score [9],PBM binding z-score [10],PBM binding z-score [11],PBM binding z-score [12],PBM binding z-score [13],PBM binding z-score [14],PBM binding z-score [15],PBM binding z-score [16],PBM binding z-score [17],PBM binding z-score [18],PBM binding z-score [19]
CGAACTAGGTCACAGGACAGTGAAAGGCGACGTA,4.05,2.67,-0.102,1.78,-0.469,5.21,8.8,7.37,4.65,7.31,8.61,8.91,3.67,2.35,1.38,-0.238,2.22,0.616,4.11
ATATGTAGGTTAGGGTCATTTAGAAAGTAGGGAA,4.85,3.93,1.62,4.59,1.67,5.67,7.69,6.54,4.42,6.23,6.56,6.66,2.64,3.47,4.23,1.89,4.82,1.85,3.33
ATAGGTAGGTTAGGGTCATTCAGAAAGTAGGGAA,5.28,4.39,2.09,4.8,2.83,5.26,5.56,4.89,2.63,4.2,3.34,4.16,1.6,3.27,5.14,3.11,5.48,3.2,4
CGAACTAGGTCACCACGACAGTGAAGAGGTTGGA,4.13,2.41,0.318,1.87,-0.171,5.18,8.44,7.14,4.87,6.86,8.39,9,4.26,2.32,1.46,-0.289,2.78,0.591,4.21
CGAACTAGGTCACCATGACAGTGAAGAGGTTGGA,3.62,1.88,-0.254,1.49,0.0449,4.95,8.32,6.55,4.64,6.23,7.11,8.4,1.33,1.97,1.4,-0.124,2.42,0.707,4.23
ATGTGTAGGTTAGGGTCATTCAGAAAGTAGGGAA,5.11,4.15,1.8,4.76,2.68,5.13,4.57,4.47,2.37,3.65,2.92,3.98,1.73,3.73,4.68,3.2,5.25,2.44,3.87
CGAACTAAGTCACCAGGACAGTGAAGAGGTTGGA,-0.00843,-0.109,-0.233,-0.378,-0.234,0.219,0.494,0.0365,0.0312,-0.255,2.13,1.61,-0.0362,0.131,-0.257,0.203,0.00404,-0.12,0.526
CGAAGTAGGTCACCAGGACAGTGAAGAGGTTGGA,3.65,2.69,0.0752,2.07,-0.257,5.34,8.79,7.35,4.81,7.02,8.22,8.92,0.944,1.76,1.71,0.236,2.78,0.426,3.99
CGAACCAGGTCACCAGGACAGTGAAGAGGTTGGA,5.33,3.4,0.19,2.53,-0.432,4.96,6.6,5.66,2.44,4.73,5.49,6.38,0.103,2.28,2.81,0.0931,3.75,0.523,4.37
CGAACTAGGTCAAAGGACAGTGTAAGGCGACGTA,3.76,2.6,-0.176,1.73,-0.314,5.13,9.94,8.19,6.9,8.83,7.92,7.95,-0.12,0.849,1.19,-0.0737,2.22,0.371,3.91
CGAAATAGGTCACCAGGACAGTGAAGAGGTTGGA,5.67,4.08,0.461,3.13,0.187,5.9,8.44,7.47,4.7,6.97,7.94,8.03,1.09,1.95,2.67,0.221,3.82,1.35,4.78
CGAACTAGGTCAAAGGAAAGTGAAAGGCGACGTA,3.12,1.88,-0.168,1.2,-0.265,4.7,8.32,7.07,5.62,7.13,7.92,8.23,1.64,0.636,0.854,-0.0237,1.65,0.526,3.55
CAAACTAGGTCAAAGGACAGTGAAAGGCGACGTA,3.9,3.01,0.388,2.12,0.744,5.51,10.3,8.88,8.82,10.4,8,8.6,4.51,2.88,1.45,0.371,2.48,0.774,3.99
CGAACTAGGTCAAAGGACAGTAAAAGGCGACGTA,4.06,2.48,0.208,2.04,-0.428,5.67,9.93,8.18,7.65,8.57,8.07,8.42,0.249,1.7,1.14,0.0773,2.09,0.769,4.06
CGAACTAGGTCAAAGAACAGTGAAAGGCGACGTA,3.3,1.96,-0.252,1.43,-0.259,4.66,8.35,7.08,5.63,7.35,7.89,8.03,1.2,0.602,0.752,-0.206,1.51,-0.184,3.58
